About 79,000 compounds went through this panel and 15% of them were active in at least one assay; those are over-represented in the sample as a whole. Values without a mark were called inactive. The source made the active and inactive calls. Cut-off read from the data, not from the text of the source: active = growth inhibition above about 70%; inactive = the rest.
Tests used:
[1] = NCI Yeast Anticancer Drug Screen. Data for the rad50 strain (AID 155);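 note: 0% = growth of vehicle-only cultures of the same strain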; details: S. cerevisiae rad50 strain growth inhibition, active compounds read high
How it was run: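 A DNA repair-deficient yeast mutant serves as the test organism; compound-induced growth inhibition is calculated against vehicle-treated cells.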

[2] = NCI Yeast Anticancer Drug Screen. Data for the mec2-1 strain (AID 157); details: S. cerevisiae mec2-1 strain, active compounds read high
How it was run: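 Vehicle-treated cultures served as reference for growth inhibition of compound-exposed mec2-1 yeast.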

[3] = NCI Yeast Anticancer Drug Screen. Data for the sgs1 mgt1 strain (AID 161);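 note: 0% = growth of cultures given vehicle only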; details: S. cerevisiae sgs1 mgt1 strain, active compounds read high
How it was run: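 Inhibition of yeast growth, normalised to vehicle-treated controls, is reported for a strain bearing genetic alterations in DNA damage repair.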

[4] = NCI Yeast Anticancer Drug Screen. Data for the cln2 rad14 strain (AID 165);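 note: 0% = growth equal to vehicle treated cultures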; details: S. cerevisiae cln2 rad14 strain, active compounds read high
How it was run: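 Each compound was tested on cln2 rad14 yeast. Inhibition of growth was calculated against vehicle-exposed controls.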

[5] = NCI Yeast Anticancer Drug Screen. Data for the bub3 strain (AID 167); details: S. cerevisiae bub3 mutant strain, active compounds read high
How it was run: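 Inhibition values come from growth of compound-treated mutant yeast normalised to vehicle-treated controls.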

[6] = NCI Yeast Anticancer Drug Screen. Data for the mlh1 rad18 strain (AID 175); details: S. cerevisiae mlh1 rad18 strain growth inhibition, active compounds read high
How it was run: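 Vehicle-treated cultures served as the reference for growth inhibition in a yeast strain carrying DNA damage repair alterations exposed to each compound.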

[7] = at 5.0 µM (retest, dose inferred, filed as 0.5)
[8] = at 50.0 µM (retest, dose inferred, filed as 5.0)

| Structure (SMILES) | growth inhibition [1, 7] | growth inhibition [1, 8] | growth inhibition ([1]; at 50.0 µM) | growth inhibition [2, 7] | growth inhibition [2, 8] | growth inhibition ([2]; at 50.0 µM) | growth inhibition [3, 7] | growth inhibition [3, 8] | growth inhibition ([3]; at 50.0 µM) | growth inhibition [4, 7] | growth inhibition [4, 8] | growth inhibition ([4]; at 50.0 µM) | growth inhibition [5, 7] | growth inhibition [5, 8] | growth inhibition ([5]; at 50.0 µM) | growth inhibition [6, 7] | growth inhibition [6, 8] | growth inhibition ([6]; at 50.0 µM) |
| --- | --- | --- | --- | --- | --- | --- | --- | --- | --- | --- | --- | --- | --- | --- | --- | --- | --- | --- |
| CC(=O)N(C)c1cc(NCc2ccccc2)ccc1OCc1ccccc1 | 1% | 96% (active) | 98.1% (active) | 12% | 95% (active) | 97.8% (active) | 2% | 96% (active) | 97.7% (active) | -60% | 24% | 79.8% (active) | -7% | -65% | 95.7% (active) | -1% | 96% (active) | 98.3% (active) |
| Clc1ccc(CNc2ccc(Cl)c(Cl)c2)cc1 | 8% | 95% (active) | 97.8% (active) | 36% | 97% (active) | 98.2% (active) | 11% | 97% (active) | 98.2% (active) | -10% | 91% (active) | 97.7% (active) | 2% | 96% (active) | 97.5% (active) | 15% | 95% (active) | 97% (active) |
| COc1ccc2c(C#N)cc3c(c[n+](C)c4ccccc34)c2c1 | 25% | 78% (active) | 92% (active) | 13% | 58% | 86.4% (active) | 19% | 71% (active) | 87.8% (active) | 15% | 48% | 80.7% (active) | -2% | 65% | 78% (active) | 21% | 83% (active) | 92% (active) |
| Cc1ccnc(NS(=O)(=O)c2ccc(N=Cc3c4ccccc4nc4cc(Cl)ccc34)cc2)n1 | 58% | 15% | 99.4% (active) | 32% | 38% | 99.2% (active) | 41% | 23% | 99.4% (active) | 16% | 1% | 99% (active) | 40% | -2% | 58.1% | 24% | 11% | 99.3% (active) |
| COC(=O)C1=C(NC(=O)Nc2ccc(Cl)cc2)OC(C)(C)C1c1ccc(Cl)cc1 (centres undefined) | 87% (active) | 88% (active) | 96.5% (active) | 94% (active) | 94% (active) | 98% (active) | 85% (active) | 92% (active) | 97.1% (active) | 80% (active) | 87% (active) | 94.8% (active) | 89% (active) | 89% (active) | 95.4% (active) | 85% (active) | 89% (active) | 96.8% (active) |
| CC(C)(C)NC(=S)N/N=C/c1cc(Cl)cc(Cl)c1O | 65% | 72% (active) | 77.1% (active) | 64% | 84% (active) | 90% (active) | 97% (active) | 99% (active) | 90.4% (active) | 88% (active) | 93% (active) | 82.7% (active) | 97% (active) | 98% (active) | 84.7% (active) | 74% (active) | 87% (active) | 80.7% (active) |
| CO[C@H]1CC[C@@]2(C)C(=CC[C@H]3[C@@H]4C[C@H](OC(C)=O)C[C@@]4(C)CC[C@@H]32)C1 | 4% | 43% | 26.4% | 2% | 26% | 17.8% | 1% | 24% | 38.3% | 2% | 28% | 86.7% (active) | 1% | 19% | 13.3% | 0% | 23% | 34.9% |
| [Cl-].[La+3].[O-]/N=C(\c1ccccc1)c1ccccn1.[O-]/N=C(\c1ccccc1)c1ccccn1.[O-]/N=C(\c1ccccc1)c1ccccn1 | 42% | 63% | 63.3% | 25% | 60% | 40.2% | 31% | 68% | 43.2% | 21% | 34% | 43.5% | 42% | 90% (active) | 67.3% | 43% | 68% | 59.2% |
| O=C(Nc1ccc(Br)cc1)Oc1ccccc1C(=O)Nc1ccccc1 | 6% | 95% (active) | 79.1% (active) | 1% | 96% (active) | 70.3% (active) | 0% | 98% (active) | 91% (active) | 2% | 94% (active) | 54.2% | 5% | 98% (active) | 89.9% (active) | 4% | 96% (active) | 97.8% (active) |
| CN(C)N=Nc1ccc2[nH]c(=O)[nH]c2c1 | 16% | 18% | 53% | 5% | 9% | 38.8% | 16% | -18% | 12.6% | 13% | -54% | 29.1% | 14% | -11% | 74% (active) | 19% | 19% | 72.5% (active) |
| CO[C@H]1C[C@@H]2CC[C@@H](C)[C@@](O)(O2)C(=O)C(=O)N2CCCC[C@H]2C(=O)O[C@H]([C@H](C)C[C@@H]2CC[C@@H](OC(=O)C(C)(CO)CO)[C@H](OC)C2)CC(=O)[C@H](C)/C=C(\C)[C@@H](O)[C@@H](OC)C(=O)[C@H](C)C[C@H](C)/C=C/C=C/C=C/1C | 98% (active) | 97% (active) | 82.5% (active) | 99% (active) | 98% (active) | 86.8% (active) | 98% (active) | 98% (active) | 87.3% (active) | 93% (active) | 88% (active) | 88% (active) | 97% (active) | 96% (active) | 89.5% (active) | 98% (active) | 97% (active) | 89.5% (active) |
| O=c1c2ccccc2[nH]c2c1[nH]c1ccccc12 | 10% | 23% | 37% | 11% | 25% | -11.7% | 5% | 24% | -1.65% | 7% | 11% | 83.4% (active) | 7% | 22% | -20.6% | 12% | 28% | 19.9% |
| c1ccc(-c2cc(N3CCCCC3)c(-c3ccccc3)o2)cc1 | -1% | 11% | 21.4% | 9% | 14% | 1.1% | 8% | 28% | 44.4% | 1% | 0% | -5.7% | 7% | 12% | 85.4% (active) | 15% | 43% | 25.1% |
| C=C(C#N)C(=O)OCC(CC)CC.C=C(C#N)C(=O)OCC(CC)CC.CS(C)=O.CS(C)=O.Nc1c(N=Nc2ccc(-c3ccc(N=Nc4cc(S(=O)(=O)[O-])c5ccccc5c4N)cc3)cc2)cc(S(=O)(=O)[O-])c2ccccc12.[Pt+2] | -13% | 98% (active) | 96.8% (active) | 6% | 98% (active) | 96.9% (active) | 1% | 97% (active) | 96.5% (active) | -1% | 98% (active) | 95.8% (active) | 3% | 98% (active) | 92.9% (active) | -6% | 97% (active) | 96.5% (active) |
| Cc1ccc(NCCNCCO)c2c(=O)c3ccccc3sc12 | 27% | 99% (active) | 99.5% (active) | 9% | 100% (active) | 99.6% (active) | 9% | 100% (active) | 99.2% (active) | 8% | 99% (active) | 99.4% (active) | 11% | 99% (active) | 99.5% (active) | 25% | 99% (active) | 99.5% (active) |
| CC(=O)OC(OC(C)=O)c1ccc([N+](=O)[O-])s1 | -77% | 100% (active) | 99.4% (active) | -18% | 100% (active) | 99.4% (active) | 10% | 100% (active) | 99.5% (active) | 1% | 99% (active) | 99.1% (active) | -7% | 100% (active) | 99.5% (active) | 19% | 100% (active) | 99.5% (active) |
| CCn1cnc2[nH]cc(C#N)c2c1=O | -150% | 13% | 7.7% | -50% | -40% | -15.1% | -64% | -33% | 5.6% | -54% | -46% | 34.2% | -67% | -59% | -19.2% | -123% | -86% | 36.7% |
| CCOC(=O)c1ccc2c3c([nH]c2c1C)-c1ccccc1CC3 | 12% | 93% (active) | 93.5% (active) | -7% | 94% (active) | 94% (active) | 14% | 95% (active) | 94.7% (active) | -9% | 91% (active) | 90.7% (active) | 1% | 94% (active) | 94.2% (active) | 14% | 94% (active) | 91.9% (active) |
